The full list was thinned out, with hits kept by preference.
Tgondii IFNg = blocks Toxoplasma gondii growth in the presence of IFN-gamma; activity change, negative = inhibition, % (concentration not given with the values); actives 3.8% (n = 69,000); AID 1259416; Toxoplasma gondii growth in IFN-gamma-treated host cells; hits give low values; in the data active = activity change below about -70%, passing the limit was not always enough;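 also: host cells are HeLa cells infected with Toxoplasma gondii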
A number is an active result.

How did CC[C@@]1(O)C(=O)OCc2c1cc1n(c2=O)Cc2cc3cc(O)ccc3nc2-1 do in these assays?
Tgondii IFNg: -89.6

Results for Cc1nc(-c2ccc(F)cc2)sc1CCNC(=O)C(C)(C)C ?
Tgondii IFNg: inactive

What do the screens show for `Cc1ncc(NC(=O)c2ccc(CN3CCN(C)CC3)c(C(F)(F)F)c2)cc1Nc1nccc(-c2cccnc2)n1`?
Tgondii IFNg: inactive

How did OCCn1ccnc1-c1cccc(Oc2ccccc2)c1 do in these assays?
Tgondii IFNg: inactive

How did CO[C@H]1CN(C)C(=O)c2cc(NC(=O)C3CC3)ccc2OC[C@H](C)N(Cc2cc(F)ccc2F)C[C@@H]1C do in these assays?
Tgondii IFNg: -72

Results for CCC1=NC2(CCC(C(=O)Nc3ccc(C)nc3)CC2)C(=O)N1C (stereo not given) ?
Tgondii IFNg: inactive

What do the screens show for `CS(=O)(=O)N1CCC(c2nnc3ccc(C(=O)C4CCC4)cn23)C1` (stereo not given)?
Tgondii IFNg: inactive

How did CCc1ccccc1NC(=O)CN1CCC2(CC1)N=C(c1ccc(C)c(C)c1)C(=O)N2 do in these assays?
Tgondii IFNg: inactive

What do the screens show for `c1cncc(COCC2CNCc3nccn3C2)c1` (stereo not given)?
Tgondii IFNg: -82

Results for Cc1oc(-c2ccc(NC(=O)c3ccccc3)cc2)nc1Cn1cccn1 ?
Tgondii IFNg: inactive

Results for CCOc1ccccc1C(=O)Nc1ccc(S(=O)(=O)Nc2cc(C)on2)cc1 ?
Tgondii IFNg: inactive

Results for CCc1cn[nH]c1C1CCN(C(=O)c2cn(CC3CCCNC3)nn2)CC1 (stereo not given) ?
Tgondii IFNg: inactive

What do the screens show for `Cc1cccc(-c2nnc(-c3nc(NCc4ccco4)c4ccccc4n3)o2)c1`?
Tgondii IFNg: inactive

Results for Cc1ccc(N2CC3(CCN(C(=O)C4CC4)C3)CC2=O)s1 (stereo not given) ?
Tgondii IFNg: inactive

Results for COc1ccc(-c2nnc(-c3nc(Nc4cc(C)cc(C)c4)c4ccccc4n3)o2)cc1 ?
Tgondii IFNg: -101

What do the screens show for `COC(=O)c1c(NCC(C)C)c2cc(F)ccc2[nH]c1=O`?
Tgondii IFNg: inactive

How did Cc1oc(C2CCN(C(=O)Cc3ccccc3Cl)CC2)nc1C(=O)N1CCOCC1 do in these assays?
Tgondii IFNg: inactive

Results for O=C(COCc1nnn2c1CN(Cc1ccco1)CCC2)N1CCCC1 ?
Tgondii IFNg: inactive

What do the screens show for `C=CCn1c(=O)c(C(=O)Nc2cc(C)ccc2OC)c(O)c2ccccc21`?
Tgondii IFNg: inactive

What do the screens show for `Cc1ccc(S(=O)(=O)NCCc2csc(-c3ccc(Cl)cc3)n2)s1`?
Tgondii IFNg: inactive

What do the screens show for `Cc1noc(C2CN(c3ncccn3)CCO2)n1` (stereo not given)?
Tgondii IFNg: inactive

How did COCC1(C(=O)N2Cc3cnc(C(C)(C)C)nc3C2)CCC1 do in these assays?
Tgondii IFNg: inactive

What do the screens show for `O=C([C@@H]1CCO[C@@H]2CCN(Cc3ccccc3)C[C@H]21)N1CCCO1`?
Tgondii IFNg: inactive

How did O=S(=O)(NCc1ccccc1)Nc1ccc2ncccc2c1 do in these assays?
Tgondii IFNg: inactive

Results for c1ccc(-c2nnc(-c3nc(NCCc4cccs4)c4ccccc4n3)o2)cc1 ?
Tgondii IFNg: inactive

What do the screens show for `COc1cc(N2CC[C@H](O)[C@@H]2Cc2cnn(C)c2)ncn1`?
Tgondii IFNg: inactive

What do the screens show for `CCc1ccc(NC(=O)N2CCc3nc(-c4ccc(OC)c(OC)c4)sc3C2)cc1`?
Tgondii IFNg: -79

Results for Cc1nn(C)c(Cl)c1CN(Cc1ccncc1)Cc1ccc(F)cc1 ?
Tgondii IFNg: inactive

Results for Cc1ccc(CNC(=O)Cn2ncc3c(N4CCN(c5ccccc5)CC4)ncnc32)cc1 ?
Tgondii IFNg: inactive

Results for OCCn1cnc(-c2ccccc2)c1-c1ccc(C2CCCCO2)s1 (stereo not given) ?
Tgondii IFNg: inactive

Results for COc1ccc(-c2cnc(N)cn2)cc1Cl ?
Tgondii IFNg: -88

Results for Cc1occc1C(=O)N1CCC2OCCCC2(COc2cccnc2)C1 (stereo not given) ?
Tgondii IFNg: inactive

Results for Cc1cccc(-c2nc(Cn3c(=O)c4c(C)cc(C)nc4n(-c4ccccc4)c3=O)c(C)o2)c1 ?
Tgondii IFNg: inactive

How did Cc1cc(C)c(NC(=O)c2nnn(Cc3nc(-c4ccccc4)oc3C)c2C)c(C)c1 do in these assays?
Tgondii IFNg: -77

Results for Clc1ccc2c(c1)N=C(N1CCNCC1)c1ccccc1N2 ?
Tgondii IFNg: inactive

Results for CC(=O)N1CCOCC1c1nccc(N2CCOCC2)n1 (stereo not given) ?
Tgondii IFNg: inactive

Results for C1=C(c2ccccc2)CC(c2ccccc2)=NN=C1c1ccccc1 ?
Tgondii IFNg: -87

Results for CC1(C)Cc2cc(CN3CCCC3c3ccc(C(=O)N4CCOCC4)cn3)ccc2O1 (stereo not given) ?
Tgondii IFNg: inactive

Results for COc1ccc2c(c1)CCCN2C(=O)c1nonc1N ?
Tgondii IFNg: inactive

Results for Cn1c(=O)n(C)c2cc(NC(=O)CSc3ncc(C#N)c(N)n3)ccc21 ?
Tgondii IFNg: inactive

What do the screens show for `C=CC(=O)Nc1cccc(OC)c1`?
Tgondii IFNg: inactive
